# aSyn yeast rescue = inhibitors of alpha-synuclein toxicity in yeast. S. cerevisiae alpha-synuclein toxicity rescue, BacTiter-Glo growth, 24 h. Potency, µM (top dose mostly 46.1 µM), most hits filed as activators. 94,000 compounds, 0.02% hits. AID 1347070; active = well fitted activation curve with a large enough effect; also: 0% is about no effect
#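 Growth restoration measured by BacTiter-Glo luminescence after 24 hr at 30 deg C; alpha-synuclein yeast, raffinose-pregrown to mid-log, were added at OD600=0.02 in galactose medium onto pinned compounds.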
# Numbers without * were called inactive; i = inactive. This is one part of a sample in which hits are shown more often than they occur. Potency is read from the fitted curve at half-maximal effect.
SMILES,aSyn yeast rescue
CC1Cc2cc(S(=O)(=O)CCC(=O)Nc3ccc(Cl)cc3F)ccc2N1C(=O)C1CC1 (stereo not given),i
Cc1cc(Br)cc2c1N(Cc1ccccc1OC(C)C)C(=O)C2=O,i
Cc1noc(/C=C/c2ccccc2F)c1S(=O)(=O)N1CCC(C(=O)N(C)Cc2ccco2)CC1,i
CCc1ccccc1Nc1nn2c(=O)c3ccc(C(=O)NC(C)c4ccccc4)cc3nc2s1 (stereo not given),i
Cc1ccc(S(=O)(=O)Nc2ccc3nc(-c4ccc(F)cc4)oc3c2)cc1,i
CSc1ncc(Cl)c(C(=O)Nc2ccc(S(=O)(=O)N3CCC(C)CC3)cc2)n1,i
CC(C)CN1CCc2nc(N3CCN(C)CC3)ncc2C1,i
Cc1cn2c(=O)cc(COC(=O)c3ccc(NC(=O)COc4ccc(C)c(C)c4)cc3)nc2s1,i
Cc1ccc(NC(=O)c2cc(S(=O)(=O)N3CCCCCC3)ccc2F)cc1F,i
CCOCCCNC(=O)c1cnc2sc(N3CCCCCC3)nn2c1=O,i
O=C(CN1C(=O)COc2ccc(S(=O)(=O)NC3CCCC3)cc21)Nc1ccc(Cl)cc1,i
CCN(C(=O)c1cc(S(=O)(=O)N2CCc3ccccc32)cn1C)c1cccc(C)c1,i
CCN1CCN(c2cc(C)c3cc(NC(=O)/C=C/c4cccc(Cl)c4)ccc3n2)CC1,i
COc1ccc(Nc2c3c(nc4ccc(NC(=O)/C=C/c5cccc(OC)c5OC)cc24)CCCC3)cc1OC,i
COc1cc(Cl)c(S(=O)(=O)NCCc2c(C)[nH]c3c(C)cccc23)cc1Cl,i
Cc1cc(-c2ccc(S(=O)(=O)Nc3cc(Cl)ccc3C)s2)on1,i
Cc1ccc(C)c(S(=O)(=O)c2nnn3c2nc(Nc2ccc(F)c(Cl)c2)c2sccc23)c1,i
Cc1cccc(-c2nc3scc(CCNS(=O)(=O)c4ccc5c(c4)OCCO5)n3n2)c1,i
COCCNc1cc(N2CCN(C3CCCCC3)CC2)c2noc3c2c1C(=O)c1ccccc1-3,i
O=C(CCSCc1cccc(Cl)c1)NCc1ccc(F)cc1Cl,28µM*
CCN(C(=O)CCS(=O)(=O)c1cc2[nH]c(=O)c(=O)[nH]c2cc1C)c1ccccc1,i
Cc1cccc(-c2noc(-c3cc(C(C)C)[nH]n3)n2)c1,i
COc1ccc(-n2c(CCC(=O)O)ccc2-c2ccccc2)c(OC)c1,i
Cc1ccc2nc(N(Cc3cccnc3)C(=O)Cc3ccccc3)sc2c1,i
Cc1ccn2c(Nc3ccc(C(C)C)cc3)c(-c3cccnc3)nc2c1,i
SMILES,aSyn yeast rescue
Cc1ccc(CNC(=O)c2cc3c(=O)oc4ccc(C)cc4c3s2)cc1,i
CCc1ccc(NS(=O)(=O)c2c(-c3ccccc3)csc2C(=O)OC)cc1,25µM*
Cc1ccc(CCNC(=O)CS(=O)Cc2nc(-c3ccccc3C)oc2C)cc1 (stereo not given),i
CCc1nn(CC(=O)N(CC)Cc2ccccc2)c(=O)c2cc3occc3n12,i
Cn1c(/C(C#N)=C/c2ccc(C(F)(F)F)cc2)nc2ccccc21,2.5µM*
Fc1ccccc1-n1ncc2c1ncn1nc(Cc3ccccc3)nc21,i
Cc1ccc(C)c(C(=O)CSc2nc(-c3ccccc3)nc3c2CCCC3)c1,i
CC(=O)Nc1ccc(S(=O)(=O)N2CCN(c3ccc(C)c(C)c3)CC2)cc1,i
CCCOc1ccc(C2=NC(c3ccc(F)cc3)=Nc3ccc(OC)cc3N2)cc1,i
COC(=O)c1scc(-c2ccccc2)c1S(=O)(=O)Nc1cccc(C)c1C,i
CCN1CCOC(=O)C1CC(=O)Nc1cc(C)cc(C)c1 (stereo not given),i
CCOc1ccc(NS(=O)(=O)c2ccc3[nH]c4c(c3c2)CCCCC4)cc1,i
O=S(=O)(/C(=C/c1ccc(C(F)(F)F)cc1)c1nc2ccccc2[nH]1)c1ccccc1,i
COc1ccc(OC)c(NC2=C(c3ccccc3)C(=O)c3ccccc32)c1,i
Cc1c(Cl)ccc2sc(N3CCN(C(=O)C(C)C)CC3)nc12,i
COc1ccc(Cl)cc1NC(=O)Cn1nc(Cc2ccncc2)c2ccccc2c1=O,i
Cc1ccc(CCNC(=O)CS(=O)Cc2nc(-c3cccs3)oc2C)cc1 (stereo not given),i
Cc1ccc2oc(C(=O)Nc3nc(-c4ccc(F)cc4)ns3)c(C)c2c1,i
CC(=O)C1=C(c2ccc(Cl)c(Cl)c2)N(C(C)=O)n2cnnc2S1,i
Cc1ccc2oc(=O)c3cc(C(=O)NCc4ccc(Cl)cc4)sc3c2c1,i
Cc1ccc2occ(CC(=O)Nc3ccc(Cl)c(C(F)(F)F)c3)c2c1,i
COc1ccc(-c2nn(C)c3sc(C(=O)Nc4cc(OC)c(OC)c(OC)c4)cc23)cc1OC,i
Cc1cccc2sc(N(Cc3cccnc3)C(=O)c3ccco3)nc12,i
Cc1cccc2sc(N(Cc3cccnc3)C(=O)CCc3ccccc3)nc12,i
Cc1ccc(C(=O)NCc2ccccc2)cc1NC(=O)c1nsc2ccccc12,i
SMILES,aSyn yeast rescue
CC1(C)CC(=O)c2cc(-c3nc(-c4ccc(F)cc4)cs3)c(=O)[nH]c2C1,i
COc1cccc(-c2nc3c(C#N)c[nH]n3c2NC2CCCCC2)c1,i
Cc1ccc(/C=C(\C#N)c2nc3ccccc3c(=O)[nH]2)cc1,i
CN1C(=O)c2ccccc2Sc2ccc(NC(=O)N3CCN(c4ccc(F)cc4)CC3)cc21,i
Cc1cc(C)c2c(CC(=O)Nc3ccc(S(=O)(=O)N4CCCC(C)C4)cc3)coc2c1 (stereo not given),i
CCc1nnc(SC(CC)C(=O)Nc2ccc(OC)c(Cl)c2)c2cc3occc3n12 (stereo not given),i
COc1ccc(C(=O)N2CCN(c3nc4c(C)c(Cl)ccc4s3)CC2)c(OC)c1,16µM*
COc1ccc(-c2nc3ccc(NS(=O)(=O)c4ccccc4)cc3o2)cc1,i
Cc1ccc2c(c1)c1c3n2CCN(C(=O)c2cccc(C(F)(F)F)c2)C3CCC1 (stereo not given),i
O=C(C1COc2ccccc2O1)N(Cc1cccnc1)c1nc2c(Cl)cccc2s1 (stereo not given),i
CC(=O)N1CCCc2ccc(NC(=O)c3ccc(C(F)(F)F)cc3)cc21,i
Fc1ccc(Nc2nc3nonc3nc2Nc2cccc(C(F)(F)F)c2)cc1,i
O=S(=O)(Nc1ccc2nc(-c3ccc(F)cc3)oc2c1)c1ccccc1,20µM*
Cc1nn(-c2ccccc2)c2nc(C3CC3)cc(C(=O)Nc3cccc(F)c3)c12,i
O=C(Cn1c(=O)nc(-c2ccccc2)c2ccccc21)NCc1ccccc1Cl,i
COCCNC(=O)c1ccc(-n2c(-c3ccccc3)cc3c2CCCCC3)cc1,i
COc1cc(OC)cc(C(=O)Nc2ccc(S(=O)(=O)N3CCCCC3c3cccnc3)cc2)c1 (stereo not given),i
O=C(Nc1cc(-c2ccc(F)c(F)c2)no1)c1ccccc1F,i
COc1ccccc1NC(=O)CN1C(=O)CC(c2ccc(C)c(C)c2)=Nc2ccccc21,i
CCc1nn(CC(=O)N2CCN(c3cccc(C(F)(F)F)c3)CC2)c(=O)c2cccn12,i
CCOc1ccccc1NC(=O)c1ccc2c(Cl)c3c(nc2c1)CCC3,i
